Assay results published in the supplement of paper PMC8728848.
This excerpt belongs to a sample that is enriched for the strongest signals.

Experiments:
Assay in all cases: glycan array binding signal (z-score within array); higher = stronger binding
Conditions in all cases: glycan notation: IUPAC condensed, linker removed
[1] = biological target: Neu5Ac(a2-6)Gal(b1-4)GlcNAc(b1-3)Gal(b1-4)GlcNAc
Method in brief: (§1)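 Glycan array binding is given as a within-array Z-score, which can be read as non-binding when negative. The arrays, 3228 of them, came from the Consortium for Functional Glycomics database and were retained only where the protein sequence was available. Z-scores were averaged across arrays of the same protein sequence at different concentrations or buffers and across linkers.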

[2] = biological target: Neu5Ac(a2-6)Gal(b1-4)GlcNAc(b1-3)Gal(b1-4)GlcNAc(b1-3)Gal(b1-4)GlcNAc
Method in brief: as §1

[3] = biological target: Neu5Ac(a2-6)Gal(b1-4)GlcNAc(b1-3)[Neu5Ac(a2-6)Gal(b1-4)GlcNAc(b1-6)]GalNAc
Method in brief: as §1

[4] = biological target: Neu5Ac(a2-6)Gal(b1-4)GlcNAc(b1-6)[Gal(b1-3)GlcNAc(b1-3)]Gal(b1-4)Glc
Method in brief: as §1

[5] = biological target: Neu5Ac(a2-6)GlcNAc(b1-4)GlcNAc
Method in brief: as §1

[6] = biological target: Neu5Ac(a2-8)Neu5Ac(a2-3)[GalNAc(b1-4)]Gal(b1-4)Glc
Method in brief: as §1

Neu5Gc(a2-3)Gal(b1-4)Glc = biological target: Neu5Gc(a2-3)Gal(b1-4)Glc
Method in brief: as §1

B1: EUL D1A second (Oryza sativa) (protein)
chain: GAATACTIGGVPVHTVRVFSAAGEDYCLTVRNGTACLAPKNPRDDYQHWIKDMRHSNKIRDEEGYPAFALVNKVTGEAIKHSTGQGHPVKLVPYNPEYQDESVLWTESKDVGKGFRCIRMVNNIYLNFDAFHGDKDHGGIHDGTEIVLWKWCEGDNQRWKILPWILEQKLISEEDLNSAVDHHHHHH
- glycan array binding signal (z-score) [1]: 0.827
- glycan array binding signal (z-score) [2]: -2.05
- glycan array binding signal (z-score) [3]: 2.81
- glycan array binding signal (z-score) [4]: 0.242
- glycan array binding signal (z-score) [5]: -0.238
- glycan array binding signal (z-score) [6]: 0.083
- glycan array binding signal (z-score) (Neu5Gc(a2-3)Gal(b1-4)Glc): 0.509
